ChEMBL document CHEMBL3433997, “St. Jude Leishmania screening dataset” (2016)

What was measured:
Format in all cases: functional
[1] = target: Solute carrier family 2, facilitated glucose transporter member 1 (Homo sapiens) (UniProt P11166); experiment: ST_JUDE_LEISH: Cytotoxicity at 2uM final concentration against transgenic Leishmania Mexicana promastigotes LmGLUT1 that are glucose transport deficient and complemented with the human glucose transporter GLUT1. Activity is measured by DNA content using SYBR green in vitro
Sequence of Solute carrier family 2, facilitated glucose transporter member 1 (Homo sapiens) (P11166 whole entry): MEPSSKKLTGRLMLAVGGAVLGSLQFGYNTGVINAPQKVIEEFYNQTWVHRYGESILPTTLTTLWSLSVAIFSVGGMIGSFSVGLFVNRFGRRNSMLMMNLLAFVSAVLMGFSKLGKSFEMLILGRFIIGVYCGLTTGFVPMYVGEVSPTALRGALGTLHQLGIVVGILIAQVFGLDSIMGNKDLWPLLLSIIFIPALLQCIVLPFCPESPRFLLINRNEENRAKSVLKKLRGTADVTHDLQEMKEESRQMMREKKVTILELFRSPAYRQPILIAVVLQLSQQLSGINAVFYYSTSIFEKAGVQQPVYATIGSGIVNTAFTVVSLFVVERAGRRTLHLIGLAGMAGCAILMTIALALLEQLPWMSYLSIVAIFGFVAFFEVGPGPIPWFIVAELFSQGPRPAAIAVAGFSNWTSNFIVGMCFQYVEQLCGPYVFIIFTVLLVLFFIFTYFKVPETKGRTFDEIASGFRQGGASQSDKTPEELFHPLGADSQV

[2] = target: Hexose transporter 1 (Plasmodium falciparum) (UniProt O97467); experiment: ST_JUDE_LEISH: Cytotoxicity at 2uM final concentration against transgenic Leishmania Mexicana promastigotes LmPfHT that are glucose transport deficient and complemented with the Plasmodium falciparum hexose transporter. Activity is measured by DNA content using SYBR green in vitro
[3] = target: Glucose transporter (Leishmania mexicana) (UniProt O61059); experiment: ST_JUDE_LEISH: Cytotoxicity at 2uM final concentration against transgenic Leishmania Mexicana promastigotes LmGT2 that are glucose transport deficient and complemented with the L. Mexicana glucose transporter 2. Activity is measured by DNA content using SYBR green in vitro

SMILES	inhibition [1]	inhibition [2]	inhibition [3]
COc1cc2nc(NCCc3ccccc3)nc(NCCCc3ccccc3)c2cc1OC	6.89%	10.1%	2.36%
COc1cccc(CC(=O)NC2CCN(c3ccnc4cc(Cl)ccc34)C2)c1 (configuration not stated)	0.02%	-0.46%	1.48%
N=C(N)NN=Cc1c[nH]c2ccc(-c3ccccc3)cc12	0.57%	0.13%	1.34%
C=CCn1c(Sc2ccc(C#N)c([N+](=O)[O-])c2)nnc1-c1cc(OC)cc(OC)c1	12.5%	13.4%	10.9%
CN1CCN(CC(=O)Nc2cccc(-c3ccc(-c4nc5cc(F)ccc5[nH]4)cc3)c2)CC1	-1.54%	0.97%	3%
O=C(NCc1ccc(Cl)cc1)c1ccc(C(=O)NCC2CCCN2CC2CCCCC2)cc1 (configuration not stated)	2.97%	1.54%	1.14%
CC(O)CNc1nc2ccccc2n1CC(=O)Nc1cccc(C(=O)Nc2cccc(C(F)(F)F)c2)c1 (configuration not stated)	1.41%	1.81%	4.48%
COc1ccc(NC(=O)N2CCc3ccc(OCCN(C(C)C)C(C)C)cc32)cc1C(F)(F)F	7.93%	7.33%	5.73%
CC1CN(c2nc(NCCc3ccc(O)cc3)nc(NCc3ccccc3-c3ccc(C(F)(F)F)cc3)n2)CC(C)N1 (configuration not stated)	4.25%	4.62%	6.55%
CC(C)C(=O)NC(NC(=S)Nc1ccc(Br)cc1)C(Cl)(Cl)Cl (configuration not stated)	-2.18%	2.18%	-0.89%
Cc1nc(C)c(-c2ccc(C(=O)c3ccc(Cl)cc3)cc2)c(O)c1Cl	8.16%	10.4%	9.25%
CCN(CCCN1CCCCC1)c1cc(C)nc(Nc2ccc(C)cc2Cl)n1	9.81%	7.68%	7.34%
CC(C)(C)Oc1ccc(CC2NC3(C(=O)N(Cc4ccc(C(C)(C)C)cc4)c4ccccc43)C3C(=O)N(c4ccc(Br)cc4)C(=O)C23)cc1 (configuration not stated)	-1.37%	3%	0.37%
CN=C(S)NN=C(C)c1ccccn1	2.61%	-4.43%	-1.99%
CCn1c(-c2nonc2N)nc2cnc(Oc3cccc(NC(=O)c4ccc(OCCN5CCCC5)cc4)c3)cc21	7.41%	9.98%	7.84%
O=C(NC1CCN(Cc2ccccc2)CC1)c1cc(C(=O)NC2CCN(Cc3ccccc3)CC2)cc(C(=O)NC2CCN(Cc3ccccc3)CC2)c1	5.09%	4.78%	4.94%
CNCCNCc1ccc(-c2ccc(-c3nc4ccccc4[nH]3)s2)cc1	3.78%	4.5%	3.75%

SMILES	inhibition [1]	inhibition [2]	inhibition [3]
COc1ccc(C=NNc2ccnc3cc(F)c(C)cc23)c2ccccc12	8.78%	8.43%	4.95%
O=C(/C=C/c1ccc(C(F)(F)F)cc1)NCCCCCN1CCCN(C(=O)Nc2ccc(F)c(Cl)c2)CC1	1.19%	1.85%	0.39%
CC(C)N1CCCN(C(=O)C2CCN(c3ccc(C(=O)N4CCCC4)cn3)CC2)CC1	5.32%	4.11%	4.51%
Cc1nc(C)c(CC(=O)Nc2cccc(-c3cccc(-c4nc5cccc(C)c5[nH]4)c3)c2)s1	-1.73%	-0.36%	-0.58%
Cc1nc2ccc(S(=O)(=O)Nc3ccc(C(=O)N[C@@H](CCC(=O)O)C(=O)O)cc3)cc2c(=O)[nH]1	0.38%	-1.45%	0.45%
CCN(CC)CCCN(CCCN(CC)CC)c1cc(C)nc(Nc2ccc3cc(Br)ccc3c2)n1	1.34%	4.9%	3.03%
CCNc1cc(C(=O)N[C@@H](Cc2ccccc2)[C@H](O)CN[C@H]2CCc3ccccc32)cc(N2CCCC2=O)c1	1.96%	1.74%	2%
c1ccc(CCNCc2ccc(-c3ccc(CNc4ccc5ncccc5c4)cc3)cc2)cc1	9.9%	1.61%	2.13%
O=C(Cn1c(CCc2cccc(F)c2F)nc(=O)c2ccccc21)N(Cc1ccc(-c2ccc(C(F)(F)F)cc2)cc1)C1CCN(C2=NCCS2)CC1	3.56%	4.28%	4.67%
CCN(CCCN1CCCCC1)c1cc(C)nc(Nc2cc(C(F)(F)F)ccc2C)n1	-1.35%	0.37%	0%
COc1cc(OC)c(NC(=O)C2c3ccccc3C(=O)N(C)C2c2cccs2)cc1Cl (configuration not stated)	2.2%	5.87%	5.98%
CC(C)CC(=O)Nc1cc(=O)[nH]c2nc(-c3ccccc3)nn12	3.45%	3.9%	4.09%
CC(C)CCn1c(Sc2ccc(C#N)c([N+](=O)[O-])c2)nnc1-c1ccc(Cl)cc1	10.1%	9.73%	4.99%
O=C(O)CCSc1ncnc2[nH]cnc12	-2.53%	-2.15%	-2.15%
Cc1cccc(C(=O)Nc2ccnc(N3CCC(N(C)Cc4ccc(C#N)cc4)CC3)c2)c1	3.54%	2.52%	3.1%
CC(C)NC[C@@H](O)[C@H](Cc1ccccc1)NC(=O)c1cc2c3c(c1)c(C(C)C)cn3CCS(=O)(=O)N2C	2.21%	2.85%	2.8%
CC(=O)Nc1ccc(CN2CCCN(c3cc(NC(=O)c4cccc(C)c4)ccn3)CC2)cc1	8.6%	11.9%	10.9%
